Molecules are shown by their SMILES. Inconclusive results are not listed. A call without a number means that no potency is given here. Activity calls are given as the source filed them. Calls come from the whole dose curve; as a rule, active = well fitted cell-killing curve with a large enough effect; inconclusive = small, poorly fitted or top-dose-only effect, or effect the other way; inactive = flat fitted curve, though single readings scatter.

Consider 40 compounds from PubChem BioAssay (NCATS).
Potency is the fitted concentration of half-maximal effect.

In the experiment the test system is CAOV3. The experiment can be described thus: Primary qHTS to identify gynecologic anti-cancer compounds using libraries of approved drugs and bioactive compounds (AID 1345084). Note: nearly all actives have a fitted effect of over 55% in size. Particulars: Gynecologic cancer cell panel viability, ATPlite luminescence, 48 h; series mostly up to 57.5 µM. From the text:
National Center for Advancing Translational Sciences [NCATS] Assay Overview: Chemotherapeutic drug responses vary from cancer to cancer and from patient to patient. These variations could be caused by a number of factors including patient genomic background, tumor mutations, tumor heterogeneity, and aspects of drug treatment. Chemotherapeutic drug resistance is also a common issue and can lead to ineffective treatment and patient death. Here we have profiled the cell killing effects of thousands of compounds to characterize the responses in three gynecological cancers, identify cancer-selective compounds, and understand the diversity of responses to these compounds from pan-cancer suppressors to single cell line selective compounds. In this assay, we screened a 7,914 compound drug library that included approved drug and bioactive compounds in six ovarian, three cervical, and […] placental cancer cell lines using the ATPlite assay for cell viability. […] The cervical cancer cell lines included HeLa, Ca Ski, and C-33 A. The placental cancer cell lines included JEG-3. HEK 293T cells were used as the control cell line to determine the selectivity index. ATPlite is a luminescence based assay reliant on the conversion of a luciferase substrate to light in the presence of ATP. As a cytotoxic compound will suppress growth and decrease the number of cells, the concentration of ATP will decrease, and less light signal will be detected in the well.
Assay Protocol Summary: 1,000 cells in 4 uL of media were dispensed into white, solid bottom 1536-well plates using a Multidrop Combi (Thermo Scientific). The Assay plates were incubated for 16 hours at 37 C with 5% CO2 in assay plates, followed by the addition of 23 nL of DMSO or drug dissolved in DMSO. Each compound was assayed in five concentrations (0.092, 0.46, 2.3, 11.5, and 57.5 uM), using the automated Wako 1536 Pin Tool workstation and incubated at 37 C with 5% CO2 48 hours. 4 uL of ATPlite, the ATP monitoring reagent, was then added to the each well of the assay plates using the Multidrop Combi reagent dispenser followed by incubation for 15 minutes at room temperature. The resulting luminescence was measured using the ViewLux plate reader.
For orientation: In qHTS, concentration-response curves come from the screen itself.
Take `Cn1cc[nH]c1=S`: the Potency entry is “inactive”. Still for that read-out and setting: then `CC(C(O)c1ccc(O)cc1)N1CCC(Cc2ccccc2)CC1` (stereo not given), with “inactive”.

Take `COc1ccc2[nH]c(S(=O)Cc3ncc(C)c(OC)c3C)nc2n1` (stereo not given): the Potency result is “inactive”. The same measure, in the same setting: then `C[C@@H]1CN(c2c(F)c(F)c3c(=O)c(C(=O)O)cn(C4CC4)c3c2F)C[C@H](C)N1`, with “inactive”; and `CCn1cc(C(=O)O)c(=O)c2cnc(N3CCNCC3)nc21`, with “inactive”. With `CCOc1nc2cccc(C(=O)O)c2n1Cc1ccc(-c2ccccc2-c2nn[nH]n2)cc1`, the Potency entry is “inactive”.

Take `Cc1ccc2nc(N)[nH]c(=O)c2c1Sc1ccncc1`: the Potency entry was “inactive”.

As for `Cc1cccc(C)c1NC(=O)CN(CC(=O)O)CC(=O)O`, the Potency result is “inactive”. Still for that read-out and setting: as for `CCCCCCCCCCCCCCCCCCOCC(O)CO` (stereo not given), the entry is “inactive”. Regarding `O=c1[nH]c(=O)c2[nH]c(=O)[nH]c2[nH]1`, the activity change, negative = cytotoxicity is 6.78% [at 11.6 µM] (inactive). `CC[N+](CC)(CC)CCOc1ccc(/C=C/c2ccccc2)cc1`: the Potency is 10 µM (active). On the same count and under the same terms, as for `CCN(CC)C(C)CN1c2ccccc2Sc2ccccc21` (stereo not given), the entry is “inactive”; as for `CCN(CC)CCNC(=O)c1c(C)[nH]c(/C=C2\C(=O)Nc3ccc(F)cc32)c1C`, 25.1 µM (active); as for `O=S(=O)(O)NC1CCCCC1`, “inactive”.

Consider `C[C@@H]1CCN(C(=O)[C@H](CCCN=C(N)N)NS(=O)(=O)c2cccc3c2NC[C@H](C)C3)[C@@H](C(=O)O)C1`, for which the Potency entry is “inactive”.

For the compound `NS(=O)(=O)c1cc2c(cc1C(F)(F)F)NC(Cc1ccccc1)NS2(=O)=O` (stereo not given), the Potency result is “inactive”. The same measure, in the same setting: as for `O=C(O)CN1C(=O)c2cccc3cccc(c23)C1=O`, the entry is “inactive”; as for `O=c1[nH]cnc2c1ncn2[C@@H]1O[C@H](CO)[C@@H](O)[C@H]1O`, “inactive”. On the same count and under the same terms, as for `CC(=O)OCC(=O)[C@@]1(O)CC[C@H]2[C@@H]3CCC4=CC(=O)CC[C@]4(C)[C@H]3C(=O)C[C@@]21C`, the entry is “inactive”.

On to `CCCn1cnc2c1c(=O)n(CCCCC(C)=O)c(=O)n2C`, for which the Potency entry is “inactive”.

Regarding `OCCN1CCN(CCCN2c3ccccc3Sc3ccc(Cl)cc32)CC1`, the Potency was 25.1 µM (active). As to `NCCNCCNCCNCCN`, the activity change, negative = cytotoxicity is 11.8% [at 11.6 µM] (inactive). Take `COc1ccc2cc1Oc1cc3c(cc1OC)CC[N+](C)(C)[C@H]3Cc1ccc(cc1)Oc1c(OC)c(OC)cc3c1[C@@H](C2)[N+](C)(C)CC3`: the Potency result was “inactive”. On to `CC(C)(C(=O)O)c1ccc(C(O)CCCN2CCC(C(O)(c3ccccc3)c3ccccc3)CC2)cc1` (stereo not given), for which the Potency entry is “inactive”.

As to `CCCCN1CCCC[C@H]1C(=O)Nc1c(C)cccc1C`, the Potency result is “inactive”. Still for that read-out and setting: then `C[C@H]1O[C@@H](n2cc(F)c(=O)[nH]c2=O)[C@H](O)[C@@H]1O`, with “inactive”.

As to `NCCNCCNCCN`, the Potency entry is “inactive”. On the same count and under the same terms, then `CN1CCC[C@@H]1Cc1c[nH]c2ccc(CCS(=O)(=O)c3ccccc3)cc12`, with “inactive”. Consider `O=C(O)COc1nn(Cc2ccccc2)c2ccccc12`, for which the Potency result is “inactive”.

Turning to `CN1[C@@H]2CC[C@H]1CC(OC(=O)C(O)c1ccccc1)C2` (stereo not given in full), the Potency entry is “inactive”. On the same count and under the same terms, as for `CCCCN(CCCC)CCCOC(=O)c1ccc(N)cc1`, the entry is “inactive”. For the compound `CC(=O)CCC(=O)O`, the Potency result is “inactive”. The same measure, in the same setting: as for `COc1ccc2c(c1)C(=O)N(CCc1ccc(S(=O)(=O)NC(=O)NC3CCCCC3)cc1)C(=O)C2(C)C`, the entry is “inactive”; as for `CCCCC(CC)COC(=O)c1ccccc1O` (stereo not given), “inactive”. The same measure, in the same setting: as for `CC(C)C(=O)c1c(C(C)C)nn2ccccc12`, the entry is “inactive”. Same read-out and setting: then `Cc1cccc(Nc2cc(Cl)nc(SCC(=O)O)n2)c1C`, with “inactive”; and `CC1(C)OC(=O)NC1=O`, with “inactive”. As to `CCCOC(=O)c1ccccc1`, the Potency entry was “inactive”. Still for that read-out and setting: then `O=c1cc[nH]c(=O)[nH]1`, with “inactive”; and `c1ccc2c(CC3=NCCN3)cccc2c1`, with “inactive”.
